Test results: PubChem BioAssay AID1159580 (chemical genetic matrix, 2015)
The campaign covered roughly 5,500 compounds. About 2,000 (36%) were called active. About 18% were inconclusive and are not listed. Rule as the data show it: active = normalized growth mostly below about 0.91 (no sharp cut-off); inconclusive = no clear call, values can overlap the other calls; inactive = mostly above about 0.92. This is one part of the list.

Experiment: chemical genetic growth profiling, strain panel (AID 1159580);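 also: tested at 20 µM; growth read once vehicle control cultures reached saturation at 30 °C; 1 = growth at the plate median or of vehicle wells; lower values mean less growth of the strain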
Settings: S. cerevisiae deletion strains, growth OD

Measured: normalized growth

OC[C@H]1NC[C@@H](O)[C@@H]1O
inactive: locus YAL040C, strain CLN3, hits give low values 0.993 | locus YCL061C, strain MRC1 (second series), hits give low values 1 | locus YDR363W, strain ESC2, hits give low values 1.02 | locus YER002W, strain NOP16, hits give low values 0.998 | locus YGR229C, strain SMI1, hits give low values 1.02 | locus YNL153C, strain GIM3, hits give low values 0.999 | locus YNL175C, strain NOP13, hits give low values 0.991 | locus YNL197C, strain WHI3, hits give low values 1 | locus YNL224C, strain SQS1, hits give low values 0.992 | locus YOR083W, strain WHI5 (second series), hits give low values 1.01 | locus YPL055C, strain LGE1, hits give low values 0.996 | locus YPL241C, strain CIN2, hits give low values 1.01
